{"source": "PubChem BioAssay (EPA / NIEHS)", "note": "Records with an inconclusive call do not appear. The source made the active and inactive calls. The calls were made as follows, unless noted: active = hit-call score of the fitted dose curve at least 0.9, where 1 is the maximum; inactive = score below 0.9."}
{"system": "not listed separately", "assay": "CCTE_Deisenroth_DEVTOX-GLR_Endo_CellCount: Viability Assessment in CCTE's DevTox GLR-Endo Assay, Deisenroth Lab (AID 2284420)", "method": "CCTE_Deisenroth_DEVTOX-GLR_Endo assay is a cell-based, multiplex-readout assay that uses RUES2-GLR, a human pluripotent cell line, with measurements taken at 48 hours after chemical dosing in a 384-well microplateCCTE_Deisenroth_DEVTOX-GLR_Endo_CellCount is 1 of 4 assay components calculated from the CCTE_Deisenroth_DEVTOX-GLR_Endo assay and it measures cell count. Using fluorescent nuclear staining, loss-of-signal activity can be used to understand changes in cell viability with fluorescent microscopy. It is designed to make measurements of nuclei counts as a surrogate for cell number, as detected with optical fluorescence microscopy by Perkin Elmer Harmony nuclei detection algorithm. To generalize the intended target to other relatable targets, this assay component is annotated to the cell cycle intended target family, where the subfamily is cytotoxicity.Data from the assay component CCTE_Deisenroth_DEVTOX-GLR_Endo_CellCount was analyzed as 1 assay endpoint. The endpoint the percent change in cell count relative to the 0.2% DMSO control in the CCTE_Deisenroth_DEVTOX-GLR_Endo assay. Furthermore, this assay endpoint can be referred to as a primary readout, because this assay has produced multiple assay endpoints where this one serves as a measure of cytotoxicity.\nAll assay protocols are aligned to the DevTox GLR-Endo assay workflow. Cells are seeded into 384-well microplates for 24 hours prior to initiating differentiation in defined media for a total duration of 48 hours. A total of two chemical exposures are administered in 24-hour intervals during the 48-hour differentiation period. At the assay termination point, cells are fixed and stained with a fluorescent dye demarcating the nucleus. High-content imaging is used to acquire brightfield and fluorescent channel images across 5 fields per well. Cell identification and mean biomarker fluorescence intensities are calculated with image analysis software to determine the total cell counts for viability assessment and the biomarker expression frequency for each lineage-dependent assay. A typical experimental design tests a 10-point concentration series (1 nM - 200 uM) for 28 compounds in single technical replicate. Assay plate controls include non-differentiated pluripotent cells (baseline control), lineage-specific differentiated cells (differentiation control), and DMSO solvent exposed differentiated cells (solvent control). Experiments typically comprise a minimum of four experimental replicates (n=4)."}
{"smiles": "COc1ccc2[nH]c([S@@](=O)Cc3ncc(C)c(OC)c3C)nc2c1", "AC50": "47.9 µM (active)"}
{"smiles": "Oc1cc(O)c2c(c1)O[C@H](c1ccc(O)c(O)c1)[C@@H](O)C2", "AC50": "167 µM (active)"}
{"smiles": "Nc1cccc2c1C(=O)N(C1CCC(=O)NC1=O)C2=O", "note": "(centres undefined)", "AC50": "0.281 µM (active)"}
{"smiles": "c1cc(-c2cnn3cc(-c4ccc(OCCN5CCCCC5)cc4)cnc23)ccn1", "AC50": "20 µM (active)"}
{"system": "SRY-box transcription factor 17 (SOX17) Protein Expression, Deisenroth Lab, SOX17 (gene 64321)", "assay": "CCTE_Deisenroth_DEVTOX-GLR_Pluri_SOX17: CCTE's DevTox GLR-Pluri Assay Evaluation of SRY-box transcription factor 17 (SOX17) Protein Expression, Deisenroth Lab (AID 2284427; active = hit-call score of the fitted dose curve at least 0.9, where 1 is the maximum)", "procedure,_shortened": "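Using an inducible fluorescent SOX17 reporter in human pluripotent RUES2-GLR cells, compounds (1 nM - 200 uM) were given twice over 48 h differentiation. Percent SOX17+ cells minus DMSO control came from high-content image analysis.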"}
{"smiles": "COc1ccc2[nH]c([S@@](=O)Cc3ncc(C)c(OC)c3C)nc2c1", "AC50": "54 µM (active)"}
{"smiles": "Nc1cccc2c1C(=O)N(C1CCC(=O)NC1=O)C2=O", "note": "(centres undefined)", "outcome": "inactive"}
{"smiles": "c1cc(-c2cnn3cc(-c4ccc(OCCN5CCCCC5)cc4)cnc23)ccn1", "outcome": "inactive"}
{"system": "SRY-box transcription factor 2 (SOX2) Protein Expression, Deisenroth Lab, SOX2 (gene 6657)", "assay": "CCTE_Deisenroth_DEVTOX-GLR_Pluri_SOX2: CCTE's DevTox GLR-Pluri Assay Evaluation of SRY-box transcription factor 2 (SOX2) Protein Expression, Deisenroth Lab (AID 2284428)", "procedure,_shortened": "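Percent SOX2+ RUES2-GLR cells, determined by fluorescence microscopy after 48 h and two 24-h-interval chemical exposures spanning 1 nM–200 uM, served as the endpoint. Values are expressed relative to 0.2% DMSO; total cell counts assessed viability.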"}
{"smiles": "COc1ccc2[nH]c([S@@](=O)Cc3ncc(C)c(OC)c3C)nc2c1", "AC50": "66.6 µM (active)"}
{"smiles": "Oc1cc(O)c2c(c1)O[C@H](c1ccc(O)c(O)c1)[C@@H](O)C2", "AC50": "5.13 µM (active)"}
{"smiles": "Nc1cccc2c1C(=O)N(C1CCC(=O)NC1=O)C2=O", "note": "(centres undefined)", "AC50": "1.04 µM (active)"}
{"smiles": "c1cc(-c2cnn3cc(-c4ccc(OCCN5CCCCC5)cc4)cnc23)ccn1", "AC50": "3.94 µM (active)"}
{"system": "Brachyury (BRA) Protein Expression, Deisenroth Lab, TBXT (gene 6862)", "assay": "CCTE_Deisenroth_DEVTOX-GLR_Pluri_BRA: CCTE's DevTox GLR-Pluri Assay Evaluation of Brachyury (BRA) Protein Expression, Deisenroth Lab (AID 2284429; active = hit-call score of the fitted dose curve at least 0.9, where 1 is the maximum)", "procedure,_shortened": "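Mesoderm readout after 48 h differentiation of human RUES2-GLR cells, dosed twice (24-h intervals) at 1 nM - 200 uM. BRA+ frequency from fluorescence imaging of fixed, nuclear-stained cells, DMSO-corrected.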"}
{"smiles": "COc1ccc2[nH]c([S@@](=O)Cc3ncc(C)c(OC)c3C)nc2c1", "AC50": "46.4 µM (active)"}
{"smiles": "Oc1cc(O)c2c(c1)O[C@H](c1ccc(O)c(O)c1)[C@@H](O)C2", "AC50": "157 µM (active)"}
{"smiles": "Nc1cccc2c1C(=O)N(C1CCC(=O)NC1=O)C2=O", "note": "(centres undefined)", "AC50": "25.1 µM (active)"}
{"smiles": "c1cc(-c2cnn3cc(-c4ccc(OCCN5CCCCC5)cc4)cnc23)ccn1", "AC50": "3.02 µM (active)"}
{"system": "not listed separately", "assay": "CCTE_Deisenroth_DEVTOX-GLR_Pluri_CellCount: Viability Assessment in CCTE's DevTox GLR-Pluri Assay Evaluation of Total Cell Counts, Deisenroth Lab (AID 2284430)", "procedure,_shortened": "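Cytotoxicity readout: fluorescent nuclei counts by high-content imaging, expressed as percent change relative to 0.2% DMSO. Human RUES2-GLR pluripotent line differentiated 48 h, dosed twice at 24-h intervals across 1 nM - 200 uM (10 points).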"}
{"smiles": "COc1ccc2[nH]c([S@@](=O)Cc3ncc(C)c(OC)c3C)nc2c1", "AC50": "31.3 µM (active)"}
{"smiles": "Oc1cc(O)c2c(c1)O[C@H](c1ccc(O)c(O)c1)[C@@H](O)C2", "outcome": "inactive"}
{"smiles": "Nc1cccc2c1C(=O)N(C1CCC(=O)NC1=O)C2=O", "note": "(centres undefined)", "outcome": "inactive"}
{"smiles": "c1cc(-c2cnn3cc(-c4ccc(OCCN5CCCCC5)cc4)cnc23)ccn1", "AC50": "3.39 µM (active)"}
